The record followed here is PubChem BioAssay AID463173 (ICCB-Longwood Screening Facility, Harvard Medical School, 2010).

The structures appear in SMILES notation. The campaign covered roughly 52,000 compounds. About 4,300 (8.3%) were called active. Only a selection was taken, and actives are over-represented in it overall. A number with no mark means an inactive call. No stated cut-off is given here; in the data, active means survival mostly below about 52% (no sharp cut-off); inactive means mostly above about 56%.

This assay concerns DeltatarO mutant. The experiment in a line: growth inhibition of S. aureus wild type versus tarO mutant, primary screen, teichoic acid synthesis inhibitors, RN4220, OD600 (AID 463173). As to conditions: OD600, 18 h, hits give low values, screened at 18.75 µg/mL (by protocol).
Consider `Cc1ccc(N2C(=O)CCSC23C(=O)N(Cc2ccccc2)c2ccccc23)cc1F` (configuration not stated), for which the survival was 89%. For `O=C(Nc1ccc(C(F)(F)F)cc1)C(Cc1ccccc1)n1cccc1` (configuration not stated), the survival was -4% (active).

Turning to `Cc1ccc(-n2ncc3c(N4CCN(C)CC4)ncnc32)cc1Cl`, the survival is 96%. In the case of `COc1ccc(NC(=O)c2cnn(-c3ccc(C)cc3)c2-n2cccc2)cc1Cl`, the survival is 69%. Regarding `O=C(Nc1ccc(OC(F)(F)F)cc1)C1CCCN(S(=O)(=O)c2ccc(Br)s2)C1` (configuration not stated), the survival is 80%. Then `CCOc1ccc(C2c3[nH]c4ccccc4c3CCN2C(=O)CCc2ccccc2)cc1` (configuration not stated), with 116%. As for `CC(C)CCNC(=O)c1ccc(Cn2c(SCC(=O)NC(C)C)nc3ccccc3c2=O)cc1`, the survival is 144%. Turning to `Cc1cccc(C)c1-n1ncc(C(=O)N2CCN(c3ncccn3)CC2)c1C1CCN(C(=O)OC(C)(C)C)CC1`, the survival was 95%. For `Cc1cc(Nc2cc(Cl)ccc2C)n2nc(-c3ccccc3)nc2n1`, the survival was 49%. Turning to `CN(C1CCCCC1)S(=O)(=O)c1ccc(F)c(C(=O)Nc2ccc(C(F)(F)F)cc2)c1`, the survival is 83%. Then `CCOC(=O)c1cnc2c(C)cc(Cl)cc2c1NCCc1ccc(OC)c(OC)c1`, with 31% (active); and `Cc1ccc(-n2ncc3c(NC(C)c4ccccc4)ncnc32)cc1` (configuration not stated), with 94%; and `CCOC(=O)C(Cc1c[nH]c2ccccc12)NC(=O)COc1ccc(CC)cc1` (configuration not stated), with 33% (active).

With `COCCn1c(CCC(=O)Nc2ccc(C)c(Cl)c2)nc2cccnc21`, the survival is 84%.

On to `CC(=O)c1cccc(NS(=O)(=O)c2cc3c(cc2C)N(C(C)=O)CCO3)c1`, for which the survival was 95%. The same measure for `COc1ccc(C(=O)Nc2nnc(S(=O)(=O)N3CCOCC3)s2)cc1`: 99%; for `N#Cc1c(-n2ncnc2-c2ccc(F)cc2)sc2c1CCCCC2`: -4% (active). Then `COc1ccc(CC(=O)NC2CCN(CC(=O)c3ccc(F)cc3)CC2)cc1OC`, with 108%; and `CCC(CC)C(=O)Nc1ccc(-c2cn3cccnc3n2)cc1`, with 91%. Turning to `CCN(c1ccccc1C)S(=O)(=O)c1ccc(N2CCCCS2(=O)=O)cc1`, the survival was 125%. In the case of `Cc1cc(C)n2nc(NCc3ccccc3Cl)nc2n1`, the survival was 90%.

For `NS(=O)(=O)c1ccc(CCNC(=O)c2nc(SCc3ccccc3F)ncc2Cl)cc1`, the survival is 45%. The same measure for `COc1ccccc1NC(=O)C1=C(C)Nc2nc(SCc3ccccc3Cl)nn2C1c1ccccn1` (configuration not stated): 171%; for `CC(=O)c1cccc(N(C(=O)Cn2nnc3ccccc32)C(C(=O)NCc2ccccc2)c2ccc(F)cc2)c1` (configuration not stated): 85%; for `COc1ccc2c(c1)CC(NC(=O)Nc1ccc(Br)c(C)c1)CO2` (configuration not stated): 75%. The same measure for `CCN(C(=O)c1cc2c(s1)-c1ccccc1OC2)c1cccc(C(F)(F)F)c1`: -1% (active); for `CCc1ccc(OCC(=O)NC(Cc2c[nH]c3ccccc23)C(=O)O)cc1` (configuration not stated): 40% (active). `CCOc1ccc(CNS(=O)(=O)c2c(C(=O)N3CCC(C)CC3)c(C)n(C)c2C)cc1OC`: the survival was 81%.

For `Cc1ccc(N2CC(c3nc4ccccc4n3CCC3CCCCC3)CC2=O)cc1` (configuration not stated), the survival is 64%. Regarding `Cn1c(C(=O)Nc2ccc(OC(F)(F)F)cc2)cc2c(=O)n3ccccc3nc21`, the survival was 55% (active).

With `O=C(O)CC1CCCC(c2ccccc2)C1=O` (configuration not stated), the survival was 91%. Regarding `CCn1c2ccccc2c2cc(CN3CCN(Cc4ccc(OC)c(OC)c4)CC3)ccc21`, the survival was 17% (active).

Take `Cc1ccc(-c2onc(C)c2C)cc1S(=O)(=O)NCc1ccco1`: the survival is 87%. In the case of `O=S(=O)(NCCc1ccc(Cl)cc1)c1ccc(N2CCCCS2(=O)=O)cc1`, the survival was 93%. For the compound `CC(C)COc1ccc(C(=O)NCC2OCCc3ccccc32)cc1` (configuration not stated), the survival is 51%. As to `CS(=O)(=O)N1CCc2cc(C(=O)Nc3ccc(Cl)c(C(F)(F)F)c3)ccc21`, the survival is 33% (active). For `O=C(Cn1cc(S(=O)(=O)Cc2ccccc2F)c2ccccc21)NCc1ccccc1`, the survival was 87%. On to `Cc1ccc2oc(-c3ccccc3C)nc2c1`, for which the survival is 105%.

`Cc1nc2sccn2c(=O)c1S(=O)(=O)Nc1cccc(Cl)c1C`: the survival is 68%.

Consider `CC(C)c1ccc(OCC(=O)N(Cc2cccs2)C2CCS(=O)(=O)C2)cc1` (configuration not stated), for which the survival was 51% (active). Then `Cc1cc(NC(=O)C2CCCN(S(=O)(=O)c3ccc(Br)s3)C2)ccc1Br` (configuration not stated), with 68%. Regarding `O=C(Nc1cccc(Cl)c1)c1c(NC(=O)C(F)(F)F)sc2c1CCCC2`, the survival was -2% (active).

For `CCc1ccc(CSc2nc(-c3ccccc3F)nc3c2Cc2c(CO)cnc(C)c2O3)cc1`, the survival is 61%. The same measure for `CCc1ccc2oc(C(=O)N(Cc3cccc(Cl)c3)Cc3ccco3)c(C)c2c1`: 53%; for `O=C(O)c1cccnc1SCc1cccc(Cl)c1`: 79%. `Cc1ccc2c(c1)c(=O)c1ccccc1n2CCCC(=O)Nc1c(F)cccc1F`: the survival is 53%. As to `COc1ccccc1NC(=O)c1sc2nc3c(cc2c1N)CN(Cc1ccccc1)CC3`, the survival was 101%. `CCc1ccc(N(CC)C(=O)Cn2c(=O)oc3ccccc32)cc1`: the survival was 70%. `CCc1ccccc1N(C)C(=O)Cn1cnc2sc(C)c(S(=O)(=O)N3CCC(C)CC3)c2c1=O`: the survival was 71%. For `COc1ccc(CNC(=O)CCc2c(C)nn(-c3ccc(N4CCCC4)nn3)c2C)c(OC)c1`, the survival was 75%. Then `CCOc1ccc(NS(=O)(=O)c2cc(Br)cc3c2N(C(=O)C2CC2)CC3)cc1`, with 79%. With `CCc1cccc(-n2c(C)nc3c(cnn3-c3ccc(C)c(C)c3)c2=O)c1`, the survival was -1% (active). As for `Cc1ccc(C(C(=O)NCc2ccccc2)N(C(=O)C2COc3ccccc3O2)c2cccc(O)c2)o1` (configuration not stated), the survival is 45% (active). As for `COc1ccc(CC(=O)NC2CC(=O)N(c3cccc(F)c3)C2)cc1` (configuration not stated), the survival is 94%. `O=C(Nc1cccc(F)c1)C1CCN(c2nc3ccccc3nc2C(F)(F)F)CC1`: the survival is 83%. In the case of `O=C(NC1CCCC1)c1ccc(CSc2nc3cccnc3n2Cc2ccc(F)cc2)cc1`, the survival was 63%. As to `CCS(=O)(=O)c1ncc(N(Cc2cccc(F)c2)Cc2ccco2)c(C(=O)Nc2ccccc2Cl)n1`, the survival was 64%.

With `COc1cccc(NC(c2nnc(-c3ccccc3)o2)c2ccc(F)cc2Cl)c1` (configuration not stated), the survival was 54%.

As to `CCc1ccccc1NC(=O)N1CC(CC)Oc2ccc(Cl)cc21` (configuration not stated), the survival was 44%. With `CCCN(C(=O)COc1cc(=O)n(CC)c2ccccc12)c1ccc(C(C)C)cc1`, the survival is -22% (active). On to `Cc1cc(F)ccc1S(=O)(=O)Nc1ccc2oc3c(c2c1)CC(C)CC3` (configuration not stated), for which the survival was 56%. Turning to `O=c1c2sc3ccccc3c2n(Cc2ccc(F)cc2)c(=O)n1Cc1ccco1`, the survival is 79%.

With `O=C(CSc1nnc(-c2ccc(Br)cc2)n1-c1ccccc1)c1ccccc1`, the survival was 69%.

Consider `O=C(COc1ccccc1Cl)Nc1ccc(-c2nc3ccccc3s2)cc1`, for which the survival is 52%.

For `CCOC(=O)c1ccc2c(c1)N(C(CC)C(=O)Nc1ccccc1OC)C(=O)c1ccccc1S2` (configuration not stated), the survival was 101%. As for `COC(=O)CN1C(=O)CSc2ccc(S(=O)(=O)Nc3cc(C)ccc3C)cc21`, the survival is 25% (active). Take `COc1cccc(CNc2ncnc3onc(C)c23)c1`: the survival was 125%. `CCOC(=O)c1ccc(Nc2ncnc3c2cnn3-c2cccc(Cl)c2)cc1`: the survival was 75%. `Cc1ccccc1CS(=O)(=O)c1ncc(Cl)c(C(=O)Nc2nnc(C(C)C)s2)n1`: the survival is 30% (active). For `Cc1oc2ncnc(N3CCOCC3)c2c1C(=O)Nc1ccc(Br)cc1F`, the survival is 135%. For `Cc1cccc(OCC(=O)Nc2ccc3c(c2)N(C)C(=O)c2ccccc2S3)c1`, the survival is 73%. With `CCOc1ccc(N(CC(=O)Nc2ccc3c(c2)OCO3)S(=O)(=O)c2ccccc2)cc1`, the survival was 87%.

For the compound `CC(C)(C)OC(=O)N1CCC(c2c(C(=O)NCCN3CCC(Cc4ccccc4)CC3)cnn2-c2ccccc2)CC1`, the survival is 80%. Turning to `Cc1cccc(NC(=O)CSc2nc(-c3ccco3)cc(C(F)(F)F)n2)c1C`, the survival was 69%. Regarding `COc1ccc(CCn2c(=O)c3cccnc3n(CC(=O)Nc3c(C)cc(C)cc3C)c2=O)cc1OC`, the survival was 90%.

As to `CC(C)NC(=O)C1CCN(S(C)(=O)=O)CC1`, the survival is 93%. For `Cc1ccc2oc(C(=O)N(Cc3cccc(F)c3)C3CCS(=O)(=O)C3)c(C)c2c1` (configuration not stated), the survival is 76%.

For `Cc1ccc(CNC(=O)C(C)n2nc(C)n3c(cc4sccc43)c2=O)cc1` (configuration not stated), the survival was 111%. With `CCCC(=O)c1ccc(OC(=O)c2c(-c3ccccc3Cl)noc2C)cc1`, the survival was 102%. On to `CCN1/C(=C2/SC(=S)N(N)C2=O)Sc2ccccc21`, for which the survival is 77%. With `O=S(=O)(c1ccccc1)c1nc(-c2cccc(Cl)c2)oc1NCc1ccccc1`, the survival is 83%.

As to `CCc1ccc(CNC(=O)CCCn2ccc3cc(S(=O)(=O)N4CCCC4)ccc32)cc1`, the survival was 91%. Then `Cc1cc(C)nc(SCc2noc(-c3ccc(Cl)cc3)n2)n1`, with 97%; and `ON(Cn1nnc2ccccc21)Cn1nnc2ccccc21`, with 102%. For the compound `Oc1c(C(c2ccccc2F)N2CCC3(CC2)OCCO3)sc2nc(-c3ccco3)nn12` (configuration not stated), the survival is 102%. Regarding `Cc1cc2oc(C(=O)Nc3sc4c(c3C(=O)NCc3ccco3)CCC4)cc(=O)c2cc1C`, the survival was 38% (active). Take `CCOC(=O)c1cnc(N2CCN(c3ccc(C)cc3C)CC2)c2ccccc12`: the survival was 87%.
